# Shown are actives, neighbours in structure and some others; about 12% of the full set was active somewhere.
# Calpain2 inh = inhibitors of pig calpain II. purified calpain II, fluorogenic peptide substrate, 30 min. inhibition, % at 16 µM. actives 0.37% (n = 220,000). AID 1236;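 active = inhibition above about 50%, limit read from the data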
# ROMK primary = modulates human ROMK potassium channel activity. actives 2% (n = 130,000). B-score at 10 µM. P48048. Tet-inducible ROMK, thallium flux fluorescence; actives lie on both sides;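 active = signal ratio slope over the read window, or its plate-corrected B-score, at least 3 SD from the plate mean, either direction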;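 also: B-score of the F/F0 ratio slope over 7 to 12 s after thallium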
# Lmaj promast = Leishmania major promastigote growth inhibition; Leishmania major promastigotes, resazurin fluorescence viability; inhibition, % at 10 µM; actives 9% (n = 200,000); AID 1063; in the data active = inhibition above about 50%;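 also: promastigotes grown with compound for 44 hours at 28 °C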
# WT yeast gro inh = growth inhibition of WT yeast, mitochondrial fusion screen | mitochondrial fusion phenotypic screen, WT strain | inhibition, % at 10 µM | actives 2.1% (n = 190,000) | AID 1362; in the data active = inhibition above about 58%; tested in S. cerevisiae
# KCC2 mod = modulates chloride dependent transport by human KCC2. Q9H2X9. KCC2 cells, thallium flux FluoZin-2 fluorescence. B-score of Tl+ flux slope (higher = more flux/activation; lower = inhibition) at 10 µM. actives 2.2% (n = 190,000). AID 1456;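 active = thallium flux slope and its plate-corrected score both differing from the plate sample mean at a set confidence after two filtering rounds, in either direction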;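 also: slope of fluorescence scaled to starting intensity during 10 to 20 s after thallium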
# Lmaj promast 1uM = blocks Leishmania major promastigote growth at 1 uM, repeat screen | actives 13% (n = 1,100) | inhibition, % at 1 µM | L. major promastigote growth, resazurin fluorescence, 48 h | shares compounds with Lmaj promast;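 active = inhibition above about 50% in both repeat tests, limit read from the data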
# Numbers stand for hits; . = inactive; / = no result shown.
SMILES,Calpain2 inh,ROMK primary,Lmaj promast,WT yeast gro inh,KCC2 mod,Lmaj promast 1uM
O=C(Cc1ccccc1)N/N=C/c1ccc(OC(=O)/C=C\c2ccco2)cc1,.,.,.,.,.,/
Cc1cccc(Nc2nc(N3CCN(C)CC3)nc(N)c2[N+](=O)[O-])c1,.,/,96,.,.,.
Cc1ccc2nc(N(CCCN(C)C)C(=O)CCc3ccccc3)sc2c1,.,/,66.5,94.4,.,.
CC(=O)c1c(C)nc2cc(Cl)ccc2c1N,.,.,50,.,/,.
O=C(O)c1cc(-c2c[nH]c3ccccc23)nc2ccc3ccccc3c12,.,.,.,.,.,/
C/C(CCN1CCCCc2nc(C)c(C)cc21)=N\O[C@@H](C)CN1CCCCc2nc(C)c(C)cc21,.,.,68.0,.,.,.
CC(=O)c1ccc(N2CCC(c3cc(-c4ccc(Cl)cc4Cl)n[nH]3)CC2)c([N+](=O)[O-])c1,.,/,.,.,.,/
CCCCCCCCCCCCCCCC[n+]1ccc(/C=N/O)cc1,.,/,100,98,.,101
Cc1cc(/C=C(/C#N)c2nc3ccccc3[nH]2)c(C)n1-c1cccc([N+](=O)[O-])c1,.,.,88,.,/,.
CCOc1ccc(N(CC)S(=O)(=O)c2ccc3c(c2)oc(=O)n3C)cc1,.,/,57.2,.,.,.
O=C(Nc1cc(Cl)cc(Cl)c1)c1cccc(OC(F)F)c1,.,.,.,.,.,/
CCOC(=O)c1cnc(N)nc1C(F)(F)F,.,.,.,.,/,/
CC(=O)c1ccc(NC(=S)NCCc2cccc(Cl)c2)cc1,.,.,.,.,.,/
CCCCCCCCCCCCCCCC[n+]1cccc(C(=O)N(CC)CC)c1,.,/,100,.,.,79
CCOC(=O)c1ccc(-n2c(CN(CC)CC)nc3ccc([N+](=O)[O-])cc3c2=O)cc1,.,.,.,.,.,/
C=CCS(=O)(=O)c1cccc2cccnc12,.,.,.,.,.,/
CCc1c(C)sc(NC(=O)c2ccco2)c1C(=O)N1CCCCC1,.,/,53,.,.,.
O=c1c2cc(N3CCOCC3)ccc2[nH]c(=S)n1Cc1ccc(Cl)cc1,.,.,.,.,.,/
CCOc1ccc(NC(=O)c2ccccc2O)cc1,.,.,.,.,.,/
S=c1[nH]c(-c2ccccc2)cs1,.,2.5,77,.,50,.
CCCCNCCCOc1cccc(Cl)c1,.,/,94,.,.,.
CCOP(=O)(c1ccccc1)c1nc(-c2ccccc2C)oc1N1CCCCC1 (configuration not stated),.,.,50.3,.,/,.
C(=C\c1nnc2c3ccccc3ncn12)/c1ccccc1,.,/,55,.,.,.
Cc1ccc(S(=O)(=O)c2ccc(NN)cc2)cc1,.,.,97,.,.,.
Oc1ccccc1/C=N/Nc1ncc(Br)cn1,.,.,.,.,.,/
SMILES,Calpain2 inh,ROMK primary,Lmaj promast,WT yeast gro inh,KCC2 mod,Lmaj promast 1uM
c1ccc2c(c1)nc(N1CCOCC1)c1c3ccccc3[nH]c21,.,.,53,.,.,.
CCN1C(=O)/C(=C2\C=Cc3cc(C)ccc3N2CC)OC1=S,.,.,.,.,.,/
CC1=C(C)C(OCCBr)N(c2cc(O)c(Cl)cc2F)C1=O (configuration not stated),.,/,/,/,.,/
COc1cc(NC(=S)Nc2cccnc2)cc(OC)c1,.,/,.,.,.,/
Cn1cnc([N+](=O)[O-])c1Sc1nc2ccccc2[nH]1,.,/,/,/,.,/
CCOc1ccc2c3c(c(=O)oc2c1OCC)CCCC3,.,/,.,.,.,/
CCOC(=O)Nc1ccc2c(c1)N(C(=O)N1CCN(C)CC1)c1ccccc1S2,.,.,84,.,/,.
COc1ccc(C(=O)NC(=S)N2CCCCC2)cc1,.,.,.,.,.,/
C[N+]1(C2CCC3CCCC2C3O)CCCC1 (configuration not stated),.,.,65,.,.,.
O=C(Cn1cnc2ccccc2c1=O)NC1CCCc2ccccc21 (configuration not stated),.,/,.,.,.,/
O=[N+]([O-])c1ccc(O)c2cccnc12,.,.,.,.,.,/
O=Cc1ccc(Oc2cc(-c3ccccc3)nc(-c3ccccc3)n2)cc1,.,.,57,.,.,.
CCCCNC(=O)C1c2ccccc2Oc2ccccc21,.,.,.,.,.,/
CCOC(=O)c1cnc2ccc(C)cc2c1Sc1ccc(F)cc1,.,.,70,.,.,.
CC(C)N1CCC(N2CCN(CCCc3ccccc3)CC2CCO)CC1 (configuration not stated),.,.,.,.,.,/
O=C1CC(N2CCN(C3CC(=O)N(CCc4ccccc4)C3=O)CC2)C(=O)N1CCc1ccccc1 (configuration not stated),.,.,.,.,.,/
Cc1ccc(OCC(=O)N/N=C\c2cccs2)c([N+](=O)[O-])c1,.,.,.,.,.,/
O=C(/C=C/c1ccccc1)NC1CCSC1=O (configuration not stated),.,/,.,.,.,/
CSCCC(NC(=O)c1cccc([N+](=O)[O-])c1)C(=O)O (configuration not stated),.,/,79,.,.,.
CC(C)c1ccc(C(=O)CC2(O)C(=O)N(CN3CCOCC3)c3ccccc32)cc1 (configuration not stated),.,/,.,.,.,/
OCCN1CCN(Cc2nc(-c3cccc(Cl)c3)no2)CC1,.,.,.,.,.,/
CCn1c(=O)c(C(=O)NCc2ccc(OC)c(OC)c2)c(O)c2ccccc21,.,/,84,.,.,.
CCS(=O)(=O)c1nn2c(N)c(/C=C3/C=CC(=O)C(OC)=C3)c(=O)nc2s1,.,.,.,.,.,/
O=C1CC(c2ccc(Br)cc2)NC(c2ccc(Br)cc2)C1c1ccccc1 (configuration not stated),.,/,90,.,.,.
C=CCOc1ccc(/C=N/NC(=O)CN2CCOCC2)cc1OCC,.,.,.,.,.,/
SMILES,Calpain2 inh,ROMK primary,Lmaj promast,WT yeast gro inh,KCC2 mod,Lmaj promast 1uM
Cc1ccc2c(c1)-c1cc(C)nn1C(c1ccc3c(c1)OCO3)N2 (configuration not stated),.,/,98,.,.,95
Cc1cc(C)c(COCc2cc(/C=N/O)c(C)cc2C)cc1/C=N/O,.,/,89,.,.,.
CN(C)c1cccc2c(/C=N/O)ccc(N(C)C)c12,.,.,.,.,.,/
CN(C)c1cc[n+](Cc2c(Cl)cccc2Cl)cc1,.,.,84,.,.,.
CCOc1ccc(NC(=S)N2CCC(c3nc4ccccc4[nH]3)CC2)cc1,.,.,.,.,.,/
Cc1ccc(-c2nnc(Cc3ccc([N+](=O)[O-])cc3)o2)cc1,.,.,.,.,.,/
Cc1ccc(CNC(=O)c2cccc(OCc3c(C)noc3C)c2)cc1,.,/,80,.,.,.
COc1cc(CNC(=O)c2nc(Cn3nc(C)c(Br)c3C)no2)cc(OC)c1,.,.,.,.,.,/
C/C(=N\NC(=O)c1c[nH]c2ccccc12)c1ccc(C)o1,.,.,54,.,/,.
Cc1ccc(S(=O)(=O)NC(C)(C)CSc2nnc(Nc3ccccc3)s2)cc1,.,.,100,.,.,.

# Assay outcomes (PubChem BioAssay)
